For 60 compounds, relative growth results are on record in the supplement of paper PMC9446081.

Out of some 39,000 compounds screened, about 220 (0.56%) showed activity. The sample holds actives, similar compounds and a random draw of the others, so the mix is not that of the screen.
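Note: Wild-type cells incubated without shaking, value is the mean of two biological replicates.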

This assay has as its system Escherichia coli K-12 BW25113. Nature of the assay: relative growth (OD600 normalised to plate interquartile mean) (fraction); higher = less growth inhibition, active = 0.2 or less. As to conditions: 50 µM; LB; incubation time: overnight (16-24 h).
Consider `Cc1noc(C)c1S(=O)(=O)N(C)C[C@@H]1OCCCC[C@H](C)Oc2ccc(NC(=O)Nc3ccc(F)cc3)cc2C(=O)N([C@H](C)CO)C[C@@H]1C`, for which the relative growth was 1 (inactive). The same measure for `CCc1c(C)[nH]c(=S)c(C#N)c1C`: 1.01 (inactive); for `CC1(C)SC2C(NC(=O)COc3ccccc3)C(=O)N2C1C(=O)[O-].[K+]` (stereo not given): 0.598 (inactive). With `Cc1ccc2c(c1)[C@](C)(O)CCS2`, the relative growth was 1.01 (inactive). Next, `O=C(C[C@@H]1C[C@H]2c3cc(NC(=O)Nc4ccc(C(F)(F)F)cc4)ccc3O[C@H]2[C@H](CO)O1)NCc1ccc(Cl)cc1`: 0.984 (inactive).

For the compound `C[C@H]1CN([C@@H](C)CO)C(=O)c2cc(NC(=O)CCN3CCOCC3)ccc2O[C@H]1CN(C)C(=O)NC1CCCCC1`, the relative growth was 0.98 (inactive). Turning to `CCNC(=O)c1csc(N)n1`, the relative growth was 0.971 (inactive). The same measure for `O=C(O)c1cnc(N2CCCC2)nc1`: 1.03 (inactive).

With `Nc1ccccc1C(=O)NCCN1CCNC1=O`, the relative growth was 1.01 (inactive). The same measure for `C[C@@H]1CCCCO[C@H](CN(C)C(=O)c2ccccc2)[C@@H](C)CN([C@@H](C)CO)C(=O)c2cc(NS(=O)(=O)c3ccccc3)ccc2O1`: 0.956 (inactive); for `COCCOC(=O)N1C(=O)[C@@]2(c3cc(C#Cc4ccc(OC)cc4)ccc31)[C@H](C(=O)N1CCN(c3ncccn3)CC1)[C@H]1C(=O)O[C@H](c3ccccc3)[C@H](c3ccccc3)N1[C@@H]2c1ccccc1OCCO`: 1.07 (inactive). Regarding `Cc1noc(C)c1NC(=O)Nc1ccc2c(c1)CC(=O)N([C@@H](C)CO)C[C@H](C)[C@H](CN(C)S(=O)(=O)c1ccccc1)O2`, the relative growth was 0.971 (inactive).

`CN(C)[C@@H]1C(=O)[C@@H](C(N)=O)C(=O)[C@@]2(O)C(=O)[C@H]3C(=O)c4c(O)ccc(Cl)c4[C@@H](O)[C@H]3C[C@@H]12`: the relative growth was 0.0324 (active).

For `CC1=C(C(=O)O)N2C(=O)[C@@H](NC(=O)[C@@H](N)c3ccc(O)cc3)[C@H]2SC1`, the relative growth is 0.999 (inactive).

For `Cc1noc(C)c1NC(=O)N(C)C[C@H]1Oc2ccc(NS(=O)(=O)c3c(C)noc3C)cc2CC(=O)N([C@@H](C)CO)C[C@@H]1C`, the relative growth is 0.985 (inactive). Next, `C[C@@H]1CN([C@H](C)CO)C(=O)c2cccc(NC(=O)C3CCOCC3)c2O[C@H]1CN(C)Cc1ccc(-c2ccccc2)cc1`: 1 (inactive). Next, `C[C@H](CO)N1C[C@H](C)[C@@H](CN(C)C(=O)Nc2ccc(F)cc2)OCc2ccccc2-c2ccccc2C1=O`: 0.975 (inactive); `COc1ccc(S(=O)(=O)Nc2ccc3c(c2)C(=O)N([C@@H](C)CO)C[C@H](C)[C@H](CN(C)S(=O)(=O)c2ccc(F)cc2)O3)cc1`: 1 (inactive); `CCn1cc(C(=O)O)c(=O)c2cc(F)c(N3CCN(C)CC3)cc21.CS(=O)(=O)O`: 0.0455 (active). The same measure for `CON=C1CN(c2nc3c(cc2F)c(=O)c(C(=O)O)cn3C2CC2)CC1CN.CS(=O)(=O)O` (stereo not given): 0.0419 (active). Take `C[C@H]1CN([C@@H](C)CO)C(=O)Cc2cc(NC(=O)Nc3ccccc3)ccc2O[C@H]1CN(C)Cc1ccc(Oc2ccccc2)cc1`: the relative growth was 1.01 (inactive). `CCOc1ccc2c(c1)-c1c(ssc1=S)C(C)(C)N2C`: the relative growth is 0.993 (inactive). Next, `CC1=C(C)C(=O)C(CCCCCCCCCC[P+](c2ccccc2)(c2ccccc2)c2ccccc2)=CC1=O`: 0.308 (inactive). For the compound `C[C@@H]1CN([C@H](C)CO)C(=O)c2ccccc2-c2ccccc2CO[C@@H]1CN(C)C(=O)Nc1cccc(F)c1`, the relative growth is 1.01 (inactive). The same measure for `O=C(NC(CO)C(O)c1ccc([N+](=O)[O-])cc1)C(Cl)Cl` (stereo not given): 0.0428 (active); for `Cc1cn([C@H]2C[C@@H](NC(=O)C(C)(C)C)[C@@H](CO)O2)c(=O)[nH]c1=O`: 1.02 (inactive). The same measure for `CO[C@@H]1CN(C)C(=O)c2ccc(NC(=O)C3CCOCC3)cc2OC[C@@H](C)N(CC2CCOCC2)C[C@H]1C`: 1.02 (inactive). The same measure for `Cc1scc2c1N(C(=O)CN1CCN(C)CC1)c1ccccc1NC2=O.Cl`: 0.044 (active). `C[C@H](CO)N1C[C@H](C)[C@H](CN(C)Cc2ccc(-c3ccccc3)cc2)Oc2c(NC(=O)c3nc4ccccc4s3)cccc2C1=O`: the relative growth was 1.01 (inactive).

On to `C[C@@H]1CN([C@H](C)CO)C(=O)c2cc(NC(=O)NC3CCCCC3)ccc2O[C@@H](C)CCCCO[C@@H]1CN(C)Cc1ccncc1`, for which the relative growth is 0.996 (inactive). `Cc1noc(C)c1S(=O)(=O)Nc1cccc2c1O[C@H](CN(C)S(=O)(=O)c1cccs1)[C@H](C)CN([C@@H](C)CO)C2=O`: the relative growth is 1 (inactive).

`C[C@H]1CCCCO[C@H](CN(C)C(=O)Nc2ccccc2)[C@@H](C)CN([C@@H](C)CO)C(=O)c2cc(NS(=O)(=O)c3cccs3)ccc2O1`: the relative growth was 1.02 (inactive).

`O=C(NO)c1cn(-c2cccc(C(=O)N3CCC4(CC3)C(=O)NCN4c3ccccc3)c2)nn1`: the relative growth is 0.0368 (active).

For the compound `CC[C@@H](C)CCCCC(=O)N[C@@H](CCN)C(=O)N[C@H](C(=O)N[C@@H](CCN)C(=O)N[C@H]1CCNC(=O)[C@H]([C@@H](C)O)NC(=O)[C@H](CCN)NC(=O)[C@H](CCN)NC(=O)[C@H](CC(C)C)NC(=O)[C@@H](Cc2ccccc2)NC(=O)[C@@H](CCN)NC1=O)[C@@H](C)O`, the relative growth was 0.0424 (active).

On to `C[C@@H]1CN([C@H](C)CO)C(=O)c2cc(NC(=O)Nc3ccc(C(F)(F)F)cc3)ccc2O[C@H]1CN(C)Cc1ccc(C(F)(F)F)cc1`, for which the relative growth is 1.02 (inactive). Take `O=C(C[C@H]1C[C@H]2c3cc(NC(=O)Nc4ccc(C(F)(F)F)cc4)ccc3O[C@H]2[C@H](CO)O1)NCc1ccc(Cl)cc1`: the relative growth was 0.973 (inactive). For the compound `Cc1ccc(S(=O)(=O)N(C)C[C@H]2Oc3c(NS(=O)(=O)c4cn(C)cn4)cccc3C(=O)N([C@@H](C)CO)C[C@@H]2C)cc1`, the relative growth is 0.959 (inactive). The same measure for `C[C@@H]1CN([C@@H](C)CO)C(=O)c2cc(NC(=O)C3CCCCC3)ccc2O[C@@H](C)CCCCO[C@H]1CN(C)Cc1ccc(C(=O)O)cc1`: 0.977 (inactive); for `CC(=O)N[C@H](C)c1cn(C)nc1C`: 1.03 (inactive). The same measure for `Cn1sccc1=O`: 0.0369 (active); for `CCCN1C[C@@H](C)[C@H](OC)CN(C)C(=O)c2ccc(NS(=O)(=O)c3cn(C)cn3)cc2OC[C@@H]1C`: 1 (inactive).

As for `COCC(=O)Nc1ccc2c(c1)C(=O)N(C)C[C@@H](OC)[C@H](C)CN(Cc1ccccc1C(=O)O)[C@H](C)CO2`, the relative growth is 1.02 (inactive).

In the case of `CC1CN(c2c(F)c(N)c3c(=O)c(C(=O)O)cn(C4CC4)c3c2F)CC(C)N1` (stereo not given), the relative growth was 0.0495 (active). As for `C[C@@H]1CCCCO[C@H](CN(C)S(=O)(=O)c2ccc(Cl)cc2)[C@@H](C)CN([C@H](C)CO)C(=O)c2cc(NC(=O)c3ccncc3)ccc2O1`, the relative growth was 1.01 (inactive). Next, `C[C@H](NC(=O)C[C@H]1C=C[C@@H](NC(=O)CN2CCOCC2)[C@H](CO)O1)c1ccccc1`: 1 (inactive). On to `COc1ccccc1-c1cnc2c(c1)C(=O)N([C@@H](C)CO)C[C@@H](C)[C@H](CN(C)C(=O)c1cccnc1)O2`, for which the relative growth was 1.02 (inactive). In the case of `C[N+](C)(CCOc1ccccc1)Cc1ccccc1.O=C(O)c1cc2ccccc2c(Br)c1O`, the relative growth is 0.944 (inactive). Next, `CC(N)O.Cc1cc(CC(C)CC(C)(C)C)n(O)c(=O)c1` (stereo not given): 0.0449 (active). Next, `O=C(Cn1cnnn1)NC1C(=O)N2C(C(=O)O)=C(CSc3nncs3)CSC12` (stereo not given): 0.0457 (active). Next, `C[C@@H]1CN([C@H](C)CO)C(=O)Cc2cc(NC(=O)CCCN(C)C)ccc2O[C@@H]1CN(C)S(=O)(=O)c1ccc(Cl)cc1`: 0.973 (inactive); `C[C@H]1CCCCO[C@H](CN(C)Cc2ccncc2)[C@@H](C)CN([C@@H](C)CO)C(=O)c2cc(NC(=O)C3CCCCC3)ccc2O1`: 0.956 (inactive). As to `CCNC(=O)[C@@H]1[C@@H](CO)[C@@H]2Cn3c(ccc(-c4cccc(C(=O)N(C)C)c4)c3=O)[C@H]1N2`, the relative growth was 1.02 (inactive).

`Oc1c(Cl)cc(Cl)c(Cl)c1Cc1c(O)c(Cl)cc(Cl)c1Cl`: the relative growth is 0.0546 (active). Next, `C[C@H]1CN([C@@H](C)CO)C(=O)CCCn2nncc2CO[C@@H]1CN(C)Cc1cccc2c1OCCCO2`: 0.992 (inactive). As to `C[C@@H]1CN([C@H](C)CO)S(=O)(=O)c2ccc(-c3cncnc3)cc2O[C@H]1CN(C)C(=O)Cc1cccnc1`, the relative growth was 0.98 (inactive). Consider `COc1ccccc1-c1ccc2c(c1)O[C@H](CN(C)C(=O)c1ccncc1)[C@@H](C)CN([C@H](C)CO)S2(=O)=O`, for which the relative growth is 1.01 (inactive). Next, `C[C@@H]1CN([C@@H](C)CO)C(=O)CCCn2nncc2CO[C@@H]1CN(C)S(=O)(=O)c1ccc(Oc2ccccc2)cc1`: 1.02 (inactive); `CCc1cn([C@H]2C[C@@H](O)[C@@H](CO)O2)c(=O)[nH]c1=O`: 0.827 (inactive); `Cc1ccc(S(=O)(=O)N(C)C[C@@H]2OCCCC[C@H](C)Oc3ccc(NC(=O)Nc4ccc(F)cc4)cc3C(=O)N([C@H](C)CO)C[C@H]2C)cc1`: 0.983 (inactive). In the case of `C[C@H]1CN([C@@H](C)CO)C(=O)c2cccc(NC(=O)Nc3ccccc3)c2O[C@@H]1CN(C)S(C)(=O)=O`, the relative growth is 0.991 (inactive).
